# In PubChem BioAssay (NCATS):
# Calls of active or inactive are those of the source. Calls come from the whole dose curve; as a rule, active = well fitted curve in the direction sought with a large enough effect; inconclusive = small, poorly fitted or top-dose-only effect, or another doubt; inactive = no such curve, though single readings can be large or run the other way.
# Experiment: Cellular Toxicity (caspase-3) HUV-EC-C (AID 656)
# Details: HUV-EC-C cells, caspase-3 activation (apoptosis), vehicle = 0, 100 µM tamoxifen = 100%; series mostly up to 92.2 µM
# From the text: NIH Chemical Genomics Center [NCGC]
# NIH Molecular Libraries Screening Centers Network [MLSCN]
# National Institutes of Environmental Health Sciences [NIEHS]
# National Toxicology Program [NTP]
# We have developed a 1536-well cell-based assay for quantitative high throughput screening (qHTS) against a number of cell lines to determine in vitro caspase 3/7 of small molecules. This particular assay uses the HUV-EC-C cell line which is derived from normal human vascular endothelial cells.
# NCGC Assay Protocol Summary:
# The Caspase-Glo 3/7 assay (Promega) is a homogeneous method to measure caspase-3 and caspase-7 activities in cultured cells. The quantitation of caspase 3/7 activity is based on the cleavage of a peptide-aminoluciferin substrate. After caspase cleaves the substrate the free aminoluciferin is liberated and serves as the substrate of luciferase, which generates the light. The luminescent signal is proportional to amount of caspase 3/7 activity present.
# Using the Caspase-Glo 3/7 assay, the amount of caspase 3/7 activity was measured in the HUV-EC-C cell line with complete culture medium following compound treatment for 16 hours. The assay was performed in opaque white 1536-well plates. In the screen, tamoxifen and doxorubicin were used as positive controls. Library compounds were measured for their ability to cause the activation of caspase 3/7 in the cell line, as reflected by an increase in luminescence signal, in a concentration-dependent manner. Data were normalized to the controls for basal activity (DMSO only) and 100% stimulation (100 uM tamoxifen). AC50 values were determined from concentration-response data modeled with the standard Hill equation.
# qHTS protocol for caspase 3/7 assay in HUV-EC-C cell line
# [Step] [Parameter] [Value] [Description]
# 1. Reagent; 5 uL; 1000 HUV-EC-C cells/well
# 2. Time; 5 hr; 37 °C incubation
# 4. Controls; 23 nL; Tamoxifen 0.23 uM to 100 uM & doxorubicin 7.0 pM to 100 uM
# 5. Time; 16 hr; 37 °C incubation
# 6. Reagent; 5 uL; Caspase-Glo 3/7 reagent
# 7. Time; 20 min; Room Temperature
# 8. Detection; Luminescence; Viewlux plate reader
# Keywords: caspase 3/7, apoptosis, HUV-EC-C cell line, luminescence, NTPHTS, NTPHTS_NCGC, NIEHS, EPA, DSSTox, MLSMR, MLSCN, NIH Roadmap, qHTS, NCGC
row,Compound,outcome
1,CC1=C(/C=C/C(C)=C/C=C/C(C)=C/CO)C(C)(C)CCC1,inactive
2,Cc1ccccc1,inactive
3,CCCCCCCC/C=C\CCCCCCCC(=O)O,inactive
4,CC(C)=O,inactive
5,CC(O)CO (stereo not given),inactive
6,Nc1ccn([C@H]2CS[C@@H](CO)O2)c(=O)n1,inactive
7,CCOC(C)=O,inactive
8,CCOc1ccc2c(c1)C(C)=CC(C)(C)N2,inactive
9,CCCCC/C=C\C/C=C\CCCCCCCC(=O)O,inactive
10,O=CCCCC=O,inactive
11,IC(I)I,inactive
12,O=S(=O)(O)O,inactive
13,CCCCCCCC(=O)O,inactive
14,O=C(O)CCC(=O)C(=O)O,inactive
15,CC1=C2[C@@H]([C@H](C)CC[C@H]2/C=C(\C)C(=O)O)[C@H](O)C1,inactive
